The results in this text go back to paper PMC7862700, “An all-to-all approach to the identification of sequence-specific readers for epigenetic DNA modifications on cytosine”.

Assay in all cases: DAPPL (digital affinity profiling via proximity ligation, sequencing); 10 mM Tris-HCl pH 7.5, 50 mM NaCl, 1 mM DTT, 4% glycerol, room temperature, 30 min; GST-TFs on glutathione beads, 16-mer random dsDNA library, 0.1% formaldehyde crosslink after washing; high values mean tight binding
Assay [1] deals with T1, FEV (Homo sapiens, UniProt Q99581 1-238).
T1 sequence: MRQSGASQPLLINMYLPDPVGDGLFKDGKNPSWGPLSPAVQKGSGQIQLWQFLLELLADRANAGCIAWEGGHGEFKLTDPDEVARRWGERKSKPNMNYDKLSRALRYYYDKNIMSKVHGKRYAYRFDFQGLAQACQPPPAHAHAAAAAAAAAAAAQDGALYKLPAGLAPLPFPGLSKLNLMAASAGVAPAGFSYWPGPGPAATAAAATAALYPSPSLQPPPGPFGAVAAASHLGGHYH
As to conditions: protein: recombinant; tags: N-terminal GST; dsDNA, one strand shown. The procedure, abridged:
(§1)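 Human transcription factors carrying a GST fusion were produced in yeast, bound to glutathione beads, tagged with DNA barcodes and pooled together with a tag-only sample. Each pool was held with 200 nmole of a random double-stranded 16-mer DNA library in Tris/NaCl/DTT/glycerol buffer for 30 min at room temperature, then washed, crosslinked in 0.1% formaldehyde, proximity-ligated with BsaI/T4 ligase (1 h, 37 °C), PCR-amplified and sequenced on an Illumina NextSeq500. Binding signal is the read frequency of each hexamer for a given factor divided by its frequency in the tag-only sample.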

For assay [2], the target named is ETV5 (Homo sapiens, UniProt P41161 1-510). Conditions: protein: recombinant; tags: N-terminal GST; dsDNA, one strand shown. The procedure, abridged: as §1
Sequence of ETV5 (P41161 whole entry): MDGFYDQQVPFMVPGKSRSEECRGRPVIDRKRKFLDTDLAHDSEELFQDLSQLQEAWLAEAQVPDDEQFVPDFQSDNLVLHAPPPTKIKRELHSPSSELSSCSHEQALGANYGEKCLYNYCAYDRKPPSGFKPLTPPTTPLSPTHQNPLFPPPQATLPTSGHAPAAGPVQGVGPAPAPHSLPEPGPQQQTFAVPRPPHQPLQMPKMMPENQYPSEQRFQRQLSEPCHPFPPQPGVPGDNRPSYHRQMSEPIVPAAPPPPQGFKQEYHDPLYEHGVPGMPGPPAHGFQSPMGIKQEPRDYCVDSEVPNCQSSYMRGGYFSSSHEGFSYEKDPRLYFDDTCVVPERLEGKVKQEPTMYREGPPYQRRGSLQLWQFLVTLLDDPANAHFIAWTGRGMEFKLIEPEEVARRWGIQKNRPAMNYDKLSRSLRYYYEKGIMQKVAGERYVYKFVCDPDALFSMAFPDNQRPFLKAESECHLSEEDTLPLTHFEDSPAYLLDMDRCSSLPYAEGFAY
The target of assay [3] is HSF1 (Homo sapiens, UniProt Q00613 1-529). Conditions: protein: recombinant; tags: N-terminal GST; chain copies: 3; dsDNA, one strand shown. The procedure, abridged:
as §1

In assay [4] the target is T2, SPIC (Homo sapiens, UniProt Q8N5J4 1-248).
T2 sequence: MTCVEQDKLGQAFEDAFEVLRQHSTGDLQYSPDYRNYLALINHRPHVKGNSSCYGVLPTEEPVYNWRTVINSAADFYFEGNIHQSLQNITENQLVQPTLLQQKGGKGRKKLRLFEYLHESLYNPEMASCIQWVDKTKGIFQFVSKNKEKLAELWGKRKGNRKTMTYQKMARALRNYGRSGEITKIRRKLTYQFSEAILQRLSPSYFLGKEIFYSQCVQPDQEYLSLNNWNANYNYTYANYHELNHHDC
As to conditions: protein: recombinant; tags: N-terminal GST; dsDNA, one strand shown. The procedure, abridged:
as §1

Assay [5] has as its target ELF4 (Homo sapiens, UniProt Q99607 1-663). As to conditions: protein: recombinant; tags: N-terminal GST; dsDNA, one strand shown. The method, boiled down: as §1
For assay [6], the target named is T3, ELK4 (Homo sapiens, UniProt P28324-2 1-405).
T3 sequence: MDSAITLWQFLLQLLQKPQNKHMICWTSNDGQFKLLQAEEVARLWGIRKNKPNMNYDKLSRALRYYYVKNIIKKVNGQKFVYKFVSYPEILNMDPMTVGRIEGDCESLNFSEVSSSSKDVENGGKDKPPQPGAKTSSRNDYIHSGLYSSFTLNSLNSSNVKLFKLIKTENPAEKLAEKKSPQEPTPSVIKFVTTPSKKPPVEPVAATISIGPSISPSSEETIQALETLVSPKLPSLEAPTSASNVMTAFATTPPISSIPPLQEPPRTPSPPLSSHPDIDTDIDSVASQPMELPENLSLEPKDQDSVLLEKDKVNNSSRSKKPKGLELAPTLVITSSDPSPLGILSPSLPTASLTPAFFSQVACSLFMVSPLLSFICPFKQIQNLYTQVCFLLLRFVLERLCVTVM
Conditions: protein: recombinant; tags: N-terminal GST; dsDNA, one strand shown. The method, boiled down:
as §1

The target in assay [7] is T4, ETV2 (Homo sapiens, UniProt O00321 1-342).
T4 sequence: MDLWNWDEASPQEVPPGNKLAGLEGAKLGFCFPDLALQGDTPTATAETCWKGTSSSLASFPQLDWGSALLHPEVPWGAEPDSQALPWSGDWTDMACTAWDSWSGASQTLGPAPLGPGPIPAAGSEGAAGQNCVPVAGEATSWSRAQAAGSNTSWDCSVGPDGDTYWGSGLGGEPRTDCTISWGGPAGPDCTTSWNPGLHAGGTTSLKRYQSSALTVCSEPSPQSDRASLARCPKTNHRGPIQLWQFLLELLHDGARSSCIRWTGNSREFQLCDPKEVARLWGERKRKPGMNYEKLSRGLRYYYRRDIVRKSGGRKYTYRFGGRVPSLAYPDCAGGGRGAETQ
Conditions: protein: recombinant; tags: N-terminal GST; dsDNA, one strand shown. The method, boiled down:
as §1

For assay [8], the target named is T5, ELF3 (Homo sapiens, UniProt P78545 1-371).
T5 sequence: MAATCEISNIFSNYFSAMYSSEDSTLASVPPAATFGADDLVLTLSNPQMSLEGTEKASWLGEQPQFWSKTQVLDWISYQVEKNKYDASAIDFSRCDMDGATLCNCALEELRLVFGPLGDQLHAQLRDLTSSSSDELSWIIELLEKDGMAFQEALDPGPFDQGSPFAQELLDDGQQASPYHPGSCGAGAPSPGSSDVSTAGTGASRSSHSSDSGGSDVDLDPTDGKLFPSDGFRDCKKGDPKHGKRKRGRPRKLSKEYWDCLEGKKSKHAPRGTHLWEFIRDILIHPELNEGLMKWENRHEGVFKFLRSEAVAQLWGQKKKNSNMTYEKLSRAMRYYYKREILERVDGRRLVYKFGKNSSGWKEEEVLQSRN
Conditions: protein: recombinant; tags: N-terminal GST; dsDNA, one strand shown. The procedure, abridged:
as §1

The target of assay [9] is CRX (Homo sapiens, UniProt O43186 1-299). As to conditions: protein: recombinant; tags: N-terminal GST; dsDNA, one strand shown. The method, boiled down:
as §1

In assay [10] the target is ETV1 (Homo sapiens, UniProt P50549 1-477). As to conditions: protein: recombinant; tags: N-terminal GST; dsDNA, one strand shown. The procedure, abridged:
as §1

Assay [11] concerns the target T6, ERF (Homo sapiens, UniProt P50548 1-548).
T6 sequence: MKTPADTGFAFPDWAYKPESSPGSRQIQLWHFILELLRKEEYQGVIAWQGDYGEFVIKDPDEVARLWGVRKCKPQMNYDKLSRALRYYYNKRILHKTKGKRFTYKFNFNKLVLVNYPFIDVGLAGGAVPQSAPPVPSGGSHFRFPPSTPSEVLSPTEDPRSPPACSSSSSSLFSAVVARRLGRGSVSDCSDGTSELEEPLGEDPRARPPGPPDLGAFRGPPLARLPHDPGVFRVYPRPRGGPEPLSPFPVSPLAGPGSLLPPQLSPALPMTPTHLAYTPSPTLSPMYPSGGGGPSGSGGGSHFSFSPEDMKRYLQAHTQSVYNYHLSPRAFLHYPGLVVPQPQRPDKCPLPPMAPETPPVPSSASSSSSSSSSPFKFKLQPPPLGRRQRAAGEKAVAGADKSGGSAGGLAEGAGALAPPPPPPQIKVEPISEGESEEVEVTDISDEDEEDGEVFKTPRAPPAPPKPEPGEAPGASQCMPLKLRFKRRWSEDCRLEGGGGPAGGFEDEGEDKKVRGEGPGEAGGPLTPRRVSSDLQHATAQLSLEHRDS
As to conditions: protein: recombinant; tags: N-terminal GST; dsDNA, one strand shown. The method, boiled down:
as §1

Assay [12] deals with T7, ETV3L (Homo sapiens, UniProt Q6ZN32 1-361).
T7 sequence: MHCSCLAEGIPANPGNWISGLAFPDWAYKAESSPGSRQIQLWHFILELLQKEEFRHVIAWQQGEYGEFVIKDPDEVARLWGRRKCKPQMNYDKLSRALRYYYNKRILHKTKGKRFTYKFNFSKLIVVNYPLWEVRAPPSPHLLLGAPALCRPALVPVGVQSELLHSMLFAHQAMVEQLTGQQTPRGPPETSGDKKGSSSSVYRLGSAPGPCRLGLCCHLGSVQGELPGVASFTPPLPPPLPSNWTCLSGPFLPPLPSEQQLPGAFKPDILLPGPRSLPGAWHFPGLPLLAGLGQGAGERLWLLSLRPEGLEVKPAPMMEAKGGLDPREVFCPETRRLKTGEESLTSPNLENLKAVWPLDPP
As to conditions: protein: recombinant; tags: N-terminal GST; dsDNA, one strand shown. The procedure, abridged:
as §1

The target of assay [13] is T8, ETS2 (Homo sapiens, UniProt P15036 1-469).
T8 sequence: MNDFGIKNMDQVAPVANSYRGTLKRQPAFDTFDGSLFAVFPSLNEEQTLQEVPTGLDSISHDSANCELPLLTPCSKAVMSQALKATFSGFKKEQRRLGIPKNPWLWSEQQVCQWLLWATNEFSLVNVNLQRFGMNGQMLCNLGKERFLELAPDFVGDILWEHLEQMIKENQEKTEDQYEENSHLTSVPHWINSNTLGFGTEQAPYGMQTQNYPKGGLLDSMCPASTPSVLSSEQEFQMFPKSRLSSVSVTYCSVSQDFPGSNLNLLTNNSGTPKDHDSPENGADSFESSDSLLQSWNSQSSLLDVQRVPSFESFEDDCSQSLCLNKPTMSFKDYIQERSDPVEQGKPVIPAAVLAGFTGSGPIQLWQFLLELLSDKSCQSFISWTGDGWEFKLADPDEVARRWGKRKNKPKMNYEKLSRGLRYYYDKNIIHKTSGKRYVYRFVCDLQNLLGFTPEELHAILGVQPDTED
Conditions: protein: recombinant; tags: N-terminal GST; dsDNA, one strand shown. The procedure, abridged:
as §1

In assay [14] the target is T9, SPDEF (Homo sapiens, UniProt O95238 1-335).
T9 sequence: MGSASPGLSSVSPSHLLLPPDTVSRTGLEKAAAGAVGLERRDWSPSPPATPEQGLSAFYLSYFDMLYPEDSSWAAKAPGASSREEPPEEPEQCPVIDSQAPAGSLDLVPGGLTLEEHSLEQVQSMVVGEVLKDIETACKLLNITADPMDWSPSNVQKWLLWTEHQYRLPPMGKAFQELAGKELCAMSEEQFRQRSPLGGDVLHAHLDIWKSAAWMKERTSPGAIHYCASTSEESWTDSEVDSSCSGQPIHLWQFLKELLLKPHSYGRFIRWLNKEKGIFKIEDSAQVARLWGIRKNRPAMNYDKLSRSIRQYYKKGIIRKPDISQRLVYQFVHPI
Conditions: protein: recombinant; tags: N-terminal GST; dsDNA, one strand shown. The method, boiled down: as §1

Assay [15] addresses T10, ETV7 (Homo sapiens, UniProt Q9Y603 1-341).
T10 sequence: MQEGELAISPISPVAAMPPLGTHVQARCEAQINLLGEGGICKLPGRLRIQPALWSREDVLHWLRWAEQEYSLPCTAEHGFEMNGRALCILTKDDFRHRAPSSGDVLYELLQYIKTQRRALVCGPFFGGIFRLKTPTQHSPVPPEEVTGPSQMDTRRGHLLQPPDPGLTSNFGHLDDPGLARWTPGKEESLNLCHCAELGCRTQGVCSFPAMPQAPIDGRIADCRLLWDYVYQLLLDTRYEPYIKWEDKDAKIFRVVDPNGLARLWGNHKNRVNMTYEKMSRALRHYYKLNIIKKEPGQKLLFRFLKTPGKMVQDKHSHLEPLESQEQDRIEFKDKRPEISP
As to conditions: protein: recombinant; tags: N-terminal GST; dsDNA, one strand shown. The method, boiled down: as §1

The target of assay [16] is T11, ELF5 (Homo sapiens, UniProt Q9UKW6-2 1-255).
T11 sequence: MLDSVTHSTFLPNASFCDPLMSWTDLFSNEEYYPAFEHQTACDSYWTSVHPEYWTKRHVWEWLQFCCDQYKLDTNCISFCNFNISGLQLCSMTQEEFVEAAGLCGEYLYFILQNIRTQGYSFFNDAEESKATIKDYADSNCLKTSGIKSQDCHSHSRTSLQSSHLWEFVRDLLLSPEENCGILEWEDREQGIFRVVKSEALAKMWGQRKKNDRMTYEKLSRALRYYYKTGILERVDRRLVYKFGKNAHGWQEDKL
As to conditions: protein: recombinant; tags: N-terminal GST; dsDNA, one strand shown. The procedure, abridged: as §1

For assay [17], the target named is T12, ETV3 (Homo sapiens, UniProt P41162-2 1-143).
T12 sequence: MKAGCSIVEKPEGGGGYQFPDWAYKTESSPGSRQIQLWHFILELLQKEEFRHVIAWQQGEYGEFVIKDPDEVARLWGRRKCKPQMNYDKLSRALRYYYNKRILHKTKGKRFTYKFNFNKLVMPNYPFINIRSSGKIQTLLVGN
Conditions: protein: recombinant; tags: N-terminal GST; dsDNA, one strand shown. The procedure, abridged:
as §1

Assay [18] deals with ETV6 (Homo sapiens, UniProt P41212 1-452). Conditions: protein: recombinant; tags: N-terminal GST; dsDNA, one strand shown. The method, boiled down: as §1
Sequence of ETV6 (P41212 whole entry): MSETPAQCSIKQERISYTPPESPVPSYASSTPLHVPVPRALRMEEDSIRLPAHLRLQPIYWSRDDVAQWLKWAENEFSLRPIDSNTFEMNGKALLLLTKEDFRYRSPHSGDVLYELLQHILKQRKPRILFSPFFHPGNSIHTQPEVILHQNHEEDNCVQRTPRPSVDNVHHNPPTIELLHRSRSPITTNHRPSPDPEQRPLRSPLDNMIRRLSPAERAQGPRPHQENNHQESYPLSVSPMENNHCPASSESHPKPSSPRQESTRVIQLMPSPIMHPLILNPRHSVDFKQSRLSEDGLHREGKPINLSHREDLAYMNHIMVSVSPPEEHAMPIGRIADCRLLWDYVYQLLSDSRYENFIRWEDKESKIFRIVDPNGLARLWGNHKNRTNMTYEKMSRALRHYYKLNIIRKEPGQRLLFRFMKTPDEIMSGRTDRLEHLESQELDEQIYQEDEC

Sequence of CRX (O43186 whole entry): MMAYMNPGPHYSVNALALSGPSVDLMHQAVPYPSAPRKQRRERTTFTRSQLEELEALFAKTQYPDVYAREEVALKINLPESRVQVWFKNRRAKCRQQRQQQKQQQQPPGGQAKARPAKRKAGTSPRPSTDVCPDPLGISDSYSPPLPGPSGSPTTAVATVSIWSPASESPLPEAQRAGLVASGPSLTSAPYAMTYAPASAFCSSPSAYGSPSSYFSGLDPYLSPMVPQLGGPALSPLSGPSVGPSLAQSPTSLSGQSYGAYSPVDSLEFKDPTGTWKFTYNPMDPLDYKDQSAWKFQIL
Sequence of ETV1 (P50549 whole entry): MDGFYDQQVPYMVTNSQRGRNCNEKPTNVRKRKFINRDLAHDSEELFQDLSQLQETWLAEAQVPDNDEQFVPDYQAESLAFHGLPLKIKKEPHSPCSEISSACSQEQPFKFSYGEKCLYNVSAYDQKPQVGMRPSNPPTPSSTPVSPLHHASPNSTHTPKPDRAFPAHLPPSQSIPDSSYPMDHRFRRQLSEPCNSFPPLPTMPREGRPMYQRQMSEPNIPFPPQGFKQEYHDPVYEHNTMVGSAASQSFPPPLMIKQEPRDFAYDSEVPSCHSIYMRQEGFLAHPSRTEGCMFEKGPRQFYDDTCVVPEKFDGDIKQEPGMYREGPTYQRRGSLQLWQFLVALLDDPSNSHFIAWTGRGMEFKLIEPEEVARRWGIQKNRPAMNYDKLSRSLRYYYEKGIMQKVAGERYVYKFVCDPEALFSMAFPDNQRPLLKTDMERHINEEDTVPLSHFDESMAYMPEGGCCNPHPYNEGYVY
Sequence of ELF4 (Q99607 whole entry): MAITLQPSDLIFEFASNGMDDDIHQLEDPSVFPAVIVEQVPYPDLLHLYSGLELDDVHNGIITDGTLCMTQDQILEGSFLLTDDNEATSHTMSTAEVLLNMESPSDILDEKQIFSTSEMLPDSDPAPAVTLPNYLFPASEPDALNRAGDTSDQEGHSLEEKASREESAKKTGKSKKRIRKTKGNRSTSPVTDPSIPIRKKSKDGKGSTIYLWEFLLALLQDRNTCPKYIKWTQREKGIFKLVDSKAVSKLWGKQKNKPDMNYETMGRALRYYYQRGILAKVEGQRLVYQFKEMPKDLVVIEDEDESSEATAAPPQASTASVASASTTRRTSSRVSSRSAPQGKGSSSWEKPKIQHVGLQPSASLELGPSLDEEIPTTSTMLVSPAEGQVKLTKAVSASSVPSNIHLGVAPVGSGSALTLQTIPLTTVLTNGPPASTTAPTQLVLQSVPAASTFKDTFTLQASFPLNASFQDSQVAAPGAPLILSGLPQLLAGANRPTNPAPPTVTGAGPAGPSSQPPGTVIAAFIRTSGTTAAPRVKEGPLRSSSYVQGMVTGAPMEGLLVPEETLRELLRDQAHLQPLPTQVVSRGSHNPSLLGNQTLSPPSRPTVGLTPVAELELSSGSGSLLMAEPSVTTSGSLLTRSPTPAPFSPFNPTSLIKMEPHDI
Sequence of HSF1 (Q00613 whole entry): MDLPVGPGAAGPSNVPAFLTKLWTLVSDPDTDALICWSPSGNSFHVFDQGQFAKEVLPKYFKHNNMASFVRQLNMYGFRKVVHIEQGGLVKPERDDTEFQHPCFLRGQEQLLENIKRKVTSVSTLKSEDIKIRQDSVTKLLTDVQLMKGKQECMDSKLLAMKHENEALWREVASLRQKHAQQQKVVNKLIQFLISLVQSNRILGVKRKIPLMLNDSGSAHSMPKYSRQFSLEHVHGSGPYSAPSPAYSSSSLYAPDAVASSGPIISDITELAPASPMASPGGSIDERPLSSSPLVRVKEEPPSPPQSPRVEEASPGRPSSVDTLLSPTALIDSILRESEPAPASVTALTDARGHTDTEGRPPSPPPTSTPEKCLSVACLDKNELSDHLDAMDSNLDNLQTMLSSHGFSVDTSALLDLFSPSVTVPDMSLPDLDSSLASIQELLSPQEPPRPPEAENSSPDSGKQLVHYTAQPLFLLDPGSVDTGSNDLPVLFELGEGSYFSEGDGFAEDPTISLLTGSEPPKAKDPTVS

For CCTATG, the binding signal in assay [1] was 1.17 fold enrichment (6-mer frequency, TF over GST control); in assay [2] it was 1.28 fold enrichment (6-mer frequency, TF over GST control); in [3], 1.05 fold enrichment (6-mer frequency, TF over GST control); in assay [4], 1.1 fold enrichment (6-mer frequency, TF over GST control); in assay [5], 1.3 fold enrichment (6-mer frequency, TF over GST control); in assay [6], 1.35 fold enrichment (6-mer frequency, TF over GST control). Further, the binding signal in assay [7] is 1.25 fold enrichment (6-mer frequency, TF over GST control); in assay [8], 1.52 fold enrichment (6-mer frequency, TF over GST control); in [9] it was 1.02 fold enrichment (6-mer frequency, TF over GST control); in assay [10] it was 1.24 fold enrichment (6-mer frequency, TF over GST control); in [11] it was 1.11 fold enrichment (6-mer frequency, TF over GST control); in assay [12], 1.21 fold enrichment (6-mer frequency, TF over GST control). In addition, the binding signal in assay [13] was 1.19 fold enrichment (6-mer frequency, TF over GST control); in [14], 1.25 fold enrichment (6-mer frequency, TF over GST control); in assay [15] it was 1.27 fold enrichment (6-mer frequency, TF over GST control); in assay [16] it was 1.16 fold enrichment (6-mer frequency, TF over GST control); in [17], 1.29 fold enrichment (6-mer frequency, TF over GST control); in assay [18] it was 1.17 fold enrichment (6-mer frequency, TF over GST control).
